Data on seven molecules can be found in PubChem BioAssay (Tox21).

The nature of assay [1]: qHTS RealTime-Glo MT Cell Viability Assay in HEK293 cells - 40 hour (AID 1224874). Further: nearly all actives have a fitted effect of over 50% in size. Further: potency means the concentration at half of the fitted maximal effect. The following applies: RealTime-Glo luminescence; max response: stronger effect = lower value. In a few lines:
(§1)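 HEK293 cells mixed with RealTime-Glo reagents (NanoLuc plus cell-permeant prosubstrate) at 600 cells/well, preincubated 5 h at 37 C/5% CO2, then given 23 nL compound in DMSO. Nonlytic luminescence from viable cells was read at 0, 8, 16, 24, 32 and 40 h.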

Assay [2] can be described thus: A CellTox Green Cytotoxicity Assay to monitor cytotoxicity in HEK293 cells - 24 hour (AID 1224875). Further: series mostly up to about 77 µM; nearly all actives have a fitted effect of over 45% in size. Summed up:
(§2)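 HEK293 cells premixed with CellTox Green dye were seeded at 600 cells/well and left 5 h at 37 C/5% CO2 before pin transfer of 23 nL compound in DMSO. Fluorescence from dye bound to dead-cell DNA was read during 40 h treatment.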

Assay [3] in a line: A CellTox Green Cytotoxicity Assay to monitor cytotoxicity in HepG2 cells - 16 hour (AID 1224876). Further: nearly all actives have a fitted effect of over 45% in size. Summed up:
(§3)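 HepG2 cells were seeded together with the CellTox Green dye at 600 cells/well, left 5 h at 37 C/5% CO2, then given compounds in DMSO. Fluorescence from dye bound to dead-cell DNA was read repeatedly over 40 h of treatment at 37 C.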

A short description of assay [4]: qHTS RealTime-Glo MT Cell Viability Assay in HepG2 cells - 32 hour (AID 1224877). Further: nearly all actives have a fitted effect of over 55% in size. Summed up:
(§4)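 Compound treatment began 5 h after plating HepG2 cells (600/well) with NanoLuc luciferase and prosubstrate. Plates stayed at 37 C for 40 h; luminescence was captured at six time points, 0 h through 40 h.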
Background: qHTS replaces the single test concentration by a dilution series.

The nature of assay [5]: A CellTox Green Cytotoxicity Assay to monitor cytotoxicity in HepG2 cells - 24 hour (AID 1224878). Further: nearly all actives have a fitted effect of over 45% in size. In a few lines:
as §3

Assay [6] in a line: A CellTox Green Cytotoxicity Assay to monitor cytotoxicity in HepG2 cells - 40 hour (AID 1224879). Further: nearly all actives have a fitted effect of over 40% in size. Further: potency means the concentration at half of the fitted maximal effect. Summed up: as §3
The nature of assay [7]: qHTS RealTime-Glo MT Cell Viability Assay in HEK293 cells - 0 hour (AID 1224880). Further: top concentration of the series differs between compounds; nearly all actives have a fitted effect of over 45% in size. In a few lines: as §1
A short description of assay [8]: A CellTox Green Cytotoxicity Assay to monitor cytotoxicity in HEK293 cells - 32 hour (AID 1224881). Further: nearly all actives have a fitted effect of over 40% in size. Summed up: as §2
A short description of assay [9]: A CellTox Green Cytotoxicity Assay to monitor cytotoxicity in HepG2 cells - 0 hour (AID 1224882). Further: nearly all actives have a fitted effect of over 35% in size. Summed up:
as §3

Assay [10] is described as follows: A CellTox Green Cytotoxicity Assay to monitor cytotoxicity in HepG2 cells - 32 hour (AID 1224883). Further: nearly all actives have a fitted effect of over 50% in size. In a few lines: as §3
The nature of assay [11]: A CellTox Green Cytotoxicity Assay to monitor cytotoxicity in HEK293 cells - 8 hour (AID 1224884). Further: nearly all actives have a fitted effect of over 35% in size. In a few lines: as §2
Assay [12] is described as follows: qHTS RealTime-Glo MT Cell Viability Assay in HepG2 cells - 16 hour (AID 1224885). Further: nearly all actives have a fitted effect of over 50% in size. In a few lines:
as §4

The nature of assay [13]: qHTS RealTime-Glo MT Cell Viability Assay in HEK293 cells - 24 hour (AID 1224886). Further: nearly all actives have a fitted effect of over 50% in size. Further: potency means the concentration at half of the fitted maximal effect. Summed up: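 Quantitative high-throughput screen of the Tox21 10K library in HEK293: cells and RealTime-Glo reagents plated together, compound added at 5 h, luminescence monitored through 40 h at 37 C.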
Assay [14] in a line: qHTS RealTime-Glo MT Cell Viability Assay in HEK293 cells - 8 hour (AID 1224887). In a few lines:
as §1

Assay [15] can be described thus: A CellTox Green Cytotoxicity Assay to monitor cytotoxicity in HEK293 cells - 16 hour (AID 1224888). Further: nearly all actives have a fitted effect of over 35% in size. In a few lines: as §2
Assay [16] in a line: qHTS RealTime-Glo MT Cell Viability Assay in HepG2 cells - 0 hour (AID 1224889). Further: nearly all actives have a fitted effect of over 50% in size. Summed up:
as §4

Assay [17] in a line: A CellTox Green Cytotoxicity Assay to monitor cytotoxicity in HepG2 cells - 8 hour (AID 1224890). Further: nearly all actives have a fitted effect of over 45% in size. Summed up: as §3
Assay [18] in a line: qHTS assay to identify small molecule antagonists of the estrogen receptor alpha (ER-alpha) signaling pathway using the BG1 cell line in the presence of 0.1 nM 17-beta-estradiol - cell viability counter screen (AID 1259241). Further: nearly all actives have a fitted effect of over 40% in size. In a few lines:
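VM7Luc4E2 cells (endogenous full-length ER-alpha, 4xERE-luciferase), cultured 5 days in charcoal-stripped serum, exposed to compounds with 0.1 nM 17beta-estradiol (final) for 22 hr at 37C. Viability read in same wells as live-cell protease fluorescence after 30 min.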

Assay [19] can be described thus: qHTS assay to identify small molecule antagonists of the androgen receptor (AR) signaling pathway using the MDA cell line in the presence of 0.5 nM R1881 - cell viability counter screen (AID 1259242). Further: nearly all actives have a fitted effect of over 45% in size. In a few lines:
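MDA-kb2 cells (human breast carcinoma, stably carrying MMTV-luciferase reporter) were exposed to compounds with 0.5 nM R1881 (final) for 16 hr at 37C, 0% CO2; viability then read as live-cell protease fluorescence (CellTiter-Fluor, 30 min) in the same wells.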

Assay [20] deals with Androgen receptor (Homo sapiens) (UniProt P10275). As to the kind of experiment: qHTS assay to identify small molecule antagonists of the androgen receptor (AR) signaling pathway using the MDA cell line in the presence of 0.5 nM R1881 (AID 1259243). Further: nearly all actives have a fitted effect of over 50% in size. Summed up:
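MDA-kb2 human breast carcinoma cells carrying an MMTV-luciferase reporter (AR- and GR-responsive) were plated, rested 5 hr at 37C, dosed with compounds, then stimulated with 0.5 nM R1881 (final) for 16 hr; luminescence was read after ONE-Glo.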

Values joined by “and” are separate entries in the source; they are usually repeats but may differ in a detail not shown here. Identical values can stand only once. Inconclusive results are not listed. More than one record can exist for a structure, and the calls need not agree. Active and inactive are the calls of the source. The call rests on the fitted dose curve; in most records, active means well fitted curve in the direction sought with a large enough effect in the repeat runs; inconclusive means weak or mixed curves; inactive means no such curve, though single readings can be large; an effect the other way counts as inactive or inconclusive.
On the % scale 0 is the no-effect control and ±100 the full control effect.

Sequence of Androgen receptor (Homo sapiens) (P10275 whole entry, looked up): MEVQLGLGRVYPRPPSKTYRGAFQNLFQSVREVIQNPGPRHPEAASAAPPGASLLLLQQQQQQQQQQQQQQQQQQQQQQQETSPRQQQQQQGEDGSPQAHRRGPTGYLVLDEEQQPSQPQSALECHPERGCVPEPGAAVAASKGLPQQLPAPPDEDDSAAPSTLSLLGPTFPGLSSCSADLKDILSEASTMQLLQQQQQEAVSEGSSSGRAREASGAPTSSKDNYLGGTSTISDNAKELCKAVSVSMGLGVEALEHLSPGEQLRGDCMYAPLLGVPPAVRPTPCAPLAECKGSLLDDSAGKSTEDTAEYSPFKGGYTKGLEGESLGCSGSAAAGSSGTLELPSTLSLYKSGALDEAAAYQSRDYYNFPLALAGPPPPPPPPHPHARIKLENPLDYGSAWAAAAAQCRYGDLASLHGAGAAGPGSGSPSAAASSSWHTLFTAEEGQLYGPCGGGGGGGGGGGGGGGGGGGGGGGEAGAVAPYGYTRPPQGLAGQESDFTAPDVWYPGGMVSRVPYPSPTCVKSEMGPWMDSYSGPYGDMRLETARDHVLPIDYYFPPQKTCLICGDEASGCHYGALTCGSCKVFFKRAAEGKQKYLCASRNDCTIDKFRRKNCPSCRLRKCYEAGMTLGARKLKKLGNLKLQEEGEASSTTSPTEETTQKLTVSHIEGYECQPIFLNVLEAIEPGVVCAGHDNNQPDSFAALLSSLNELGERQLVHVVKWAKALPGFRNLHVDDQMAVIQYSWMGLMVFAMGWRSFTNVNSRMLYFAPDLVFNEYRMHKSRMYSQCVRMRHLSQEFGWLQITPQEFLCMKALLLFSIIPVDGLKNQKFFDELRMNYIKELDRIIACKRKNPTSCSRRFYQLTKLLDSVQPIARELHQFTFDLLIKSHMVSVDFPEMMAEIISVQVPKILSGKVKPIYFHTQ

Turning to `COc1ccc2c3c1O[C@H]1[C@@H](O)C=C[C@H]4[C@@H](C2)N(C)CC[C@@]341`, the Potency was 24.2 µM (active) in assay [1]; 30.4 µM (active) and inactive in assay [6]; 48.2 µM (active) and inactive in assay [13]. Further, the max response in assay [1] was 0.391% (inactive). Further, the Potency entry in assay [2], in [3], in [5], in assay [8], in assay [9] and in [10] was “inactive” in each case. The Potency entry in assay [11], in assay [15], in assay [17] and in [18] was “inactive” throughout. For the same molecule, the molecule was classed as inactive in [4], in assay [7], in assay [12], in assay [14], in assay [16] and in assay [19].

On to `NCC(O)c1ccc(O)cc1` (centres undefined), for which the max response in [1] is -6.22% (inactive) and 3.7% (inactive). The Potency entry in assay [2], in assay [3], in assay [5], in assay [6], in assay [8] and in assay [9] was “inactive” each time. Besides, the Potency entry in assay [10], in assay [11], in assay [13], in assay [15], in assay [17] and in assay [18] was “inactive” each time. Moreover, the result in assay [4], in [7], in assay [12], in [14] and in [16] was inactive.

`c1ccc(OP(Oc2ccccc2)Oc2ccccc2)cc1`: in assay [1], the max response was 4.65% (inactive) and 9.76% (inactive). Besides, the Potency entry in assay [2], in assay [3], in [5], in assay [6], in assay [8] and in [9] was “inactive” in each case. The Potency entry in [10], in assay [11], in assay [13], in [15], in [17] and in assay [18] was “inactive” each time. The molecule was classed as inactive in [4], in assay [7], in [12], in assay [14], in assay [16] and in assay [19].

`CCCCN(CC)C(=O)SCCC`: the max response in assay [1] is 0.284% (inactive). For the same molecule, the Potency result in [2], in assay [3], in assay [5], in assay [6], in assay [8] and in assay [9] was “inactive” each time. In addition, the Potency entry in assay [10], in [11], in assay [13], in assay [15], in assay [17] and in [18] was “inactive” each time. In [20], the Potency entry is “inactive”. The outcome in assay [4], in [7], in assay [12], in [14], in assay [16] and in [19] was inactive.

On to `CON(C)C(=O)Nc1ccc(Cl)c(Cl)c1`, for which the Potency in [1] is 43.6 µM (active); in assay [13] it was “inactive and 43.6 µM (active)”. Moreover, in assay [1], the max response is -28.4% (inactive). Besides, the Potency entry in [2], in assay [5], in [6], in assay [8], in [9] and in assay [10] was “inactive” in each case. The Potency entry in [11], in [15], in [17] and in assay [18] was “inactive” each time. Also, the outcome in [4], in [7], in [12], in assay [14], in assay [16] and in [19] was inactive.

On to `CCNc1nc(NC(C)(C)C)nc(SC)n1`, for which the Potency is 27.2 µM (active) in [1] and 43.1 µM (active) in assay [13]. Also, the Potency entry in assay [2], in assay [3], in assay [5], in assay [6], in [8] and in assay [9] was “inactive” each time. Further, the Potency result in [10], in assay [11], in assay [15], in [17] and in assay [18] was “inactive” in each case. Also, the outcome in assay [4], in assay [7], in assay [12], in assay [14], in assay [16] and in [19] was inactive.

Turning to `Cc1ccc(N)cc1N`, the max response in assay [1] was 14.6% (inactive). Also, the Potency result in assay [2], in assay [3], in assay [5], in assay [6], in assay [8] and in [9] was “inactive” throughout. In addition, the Potency entry in assay [10], in assay [11], in assay [13], in [15], in assay [17] and in assay [18] was “inactive” throughout. Further, the molecule was classed as inactive in assay [4], in [7], in assay [12], in [14], in [16] and in assay [19].
